Screen size: about 320,000 compounds; about 8,000 (2.5%) were called active. No stated cut-off is given here; in the data, active means activation above about 47%; inactive means the rest. The full list was thinned out, with actives kept by preference.
These compounds were tested against Aryl hydrocarbon receptor (Homo sapiens) (UniProt P35869) (assay: AHR activators, primary screen, cell-based, luminescence, luciferase reporter, human (AID 2796;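 further: 0% = vehicle wells and 100% = reference agonist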)). Details: AHR-responsive luciferase reporter cells, at 5 µM, hits give high values.
Sequence of Aryl hydrocarbon receptor (Homo sapiens) (P35869 whole entry, looked up): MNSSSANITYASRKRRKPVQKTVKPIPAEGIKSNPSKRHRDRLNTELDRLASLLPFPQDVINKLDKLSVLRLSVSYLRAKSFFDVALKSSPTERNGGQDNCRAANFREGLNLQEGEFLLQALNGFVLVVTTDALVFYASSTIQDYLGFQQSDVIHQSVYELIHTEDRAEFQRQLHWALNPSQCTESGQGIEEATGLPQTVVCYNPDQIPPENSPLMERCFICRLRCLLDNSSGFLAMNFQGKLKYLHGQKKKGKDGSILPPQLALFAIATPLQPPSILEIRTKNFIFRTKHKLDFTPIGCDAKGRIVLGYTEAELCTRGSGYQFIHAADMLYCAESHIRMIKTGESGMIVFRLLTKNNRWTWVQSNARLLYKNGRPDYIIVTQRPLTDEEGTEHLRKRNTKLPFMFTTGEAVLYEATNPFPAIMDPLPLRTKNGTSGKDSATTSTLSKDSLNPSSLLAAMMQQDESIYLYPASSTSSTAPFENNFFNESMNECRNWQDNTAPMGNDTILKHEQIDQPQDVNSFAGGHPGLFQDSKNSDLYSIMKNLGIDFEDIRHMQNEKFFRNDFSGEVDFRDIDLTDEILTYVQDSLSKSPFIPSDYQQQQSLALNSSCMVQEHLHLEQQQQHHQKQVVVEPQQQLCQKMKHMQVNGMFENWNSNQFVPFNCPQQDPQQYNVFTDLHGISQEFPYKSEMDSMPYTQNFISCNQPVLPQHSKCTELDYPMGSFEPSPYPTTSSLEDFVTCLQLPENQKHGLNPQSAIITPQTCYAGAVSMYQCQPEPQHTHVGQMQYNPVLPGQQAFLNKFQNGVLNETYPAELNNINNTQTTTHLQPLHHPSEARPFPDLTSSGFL

activation, inactive:
Cc1ccc(C2CCN(C(=S)Nc3cccc(Cl)c3)C2)cc1 (stereo unspecified) 0.22%, O=C(c1ccncc1)N1CCN(c2ccc3ccccc3n2)CC1 -0.88%, COc1ccccc1NC(=O)CCCc1c[nH]c2ccccc12 6.67%, Cc1nc2ccccc2n1CC(=O)N/N=C/c1cccnc1 2.29%, O=C(CN1CCN(c2ccc(Cl)cc2)CC1)NCc1cccs1 -1.24%, CC(=O)NC(CC(=O)Nc1ccc(S(=O)(=O)N2CCOCC2)cc1)c1ccccc1 (stereo unspecified) 0.88%, CCOc1c2ccc(C(=O)NC3CCCc4ccccc43)cc2nn1CC (stereo unspecified) 7.2%, CC(=O)c1ccc(NC(=O)Nc2ccc([N+](=O)[O-])cc2C)cc1 -4.23%, Cc1ccc(S(=O)(=O)N(CC(=O)Nc2cccc([N+](=O)[O-])c2)Cc2ccc(Cl)cc2)cc1 6.55%, O=C(NC1CC1)C(Cc1ccccc1)NS(=O)(=O)c1ccccc1F (stereo unspecified) 3.6%, O=C(NCc1cccnc1)C(=O)Nc1nc(-c2ccccc2)cs1 8.85%, CCNC(=O)c1cccc(NC(=O)C2CC(=O)N(CCc3ccccc3)C2)c1 (stereo unspecified) 2.07%, CSCCC1NC2(C(=O)Nc3ccc(Cl)cc32)[C@@H]2C(=O)N(C3CCCC3)C(=O)[C@H]12 (stereo partly specified) 8.17%, COc1ccccc1-c1nnc(-c2ccc(F)cc2)o1 33.5%, CCc1nc(Nc2ccc(NC(C)=O)cc2)c2oc3ccccc3c2n1 5.36%, COc1ccc(N2CCN(C(=O)c3ccc(N4CCCCS4(=O)=O)cc3)CC2)cc1 1.84%, COc1cccc(OC)c1C(=O)Nc1ccc(Cc2ccncc2)cc1 15.6%, CC(C)(C)C(=O)Cn1c(NCCO)nc2ccccc21 -1.23%, COC(C(=O)Nc1ccc(S(=O)(=O)Nc2ccc(C)c(C)c2)cc1)c1ccccc1 (stereo unspecified) -0.6%, COC(=O)c1ccc(CNC(=O)c2ccc(S(=O)(=O)N3CCCCCC3)cc2)cc1 -0.2%, O=C(c1cc(C(=O)N2CCN(c3ccc(F)cc3)CC2)cc([N+](=O)[O-])c1)N1CCN(c2ccc(F)cc2)CC1 3.86%, CCN1CCCC1CNC(=O)c1cc2c(=O)n(C)c3ccccc3c2n1C (stereo unspecified) 3.13%, O=C(Cc1ccc(F)cc1)N/N=C/c1ccc2c(c1)OCO2 42%, Cc1cccc(NC(=O)/C=C/c2ccc3c(c2)OCO3)n1 -3.06%, Cc1cccc(NC(=O)c2ccc3nsnc3c2)c1C 10.3%, O=C(CSC1=NCCS1)Nc1nc(-c2ccccc2)cs1 18.4%, CC(NC(=O)c1cc(=O)[nH]c2ccccc12)c1ccc(F)cc1F (stereo unspecified) -1.44%, Cc1ccc(Br)c(NS(=O)(=O)c2cccc(C(=O)N3CCNC(=O)C3)c2)c1 1.33%, CCN(CC)CCNC(=O)CCCCCn1c(=O)[nH]c2cc(C(=O)OC)ccc2c1=O 1.58%, Cc1nnc(SCC(=O)Nc2cccc(N)c2)n1-c1ccccc1 7.29%, CN(C)C(=O)COC(=O)c1cccc(S(=O)(=O)N2CC3(C)CC2CC(C)(C)C3)c1 (stereo unspecified) -0.48%, Cc1ccc(NC(=O)CSCC(=O)Nc2sccc2C#N)cc1 25.5%, Oc1c(Cl)cc(Cl)c(Cl)c1Cc1c(O)c(Cl)cc(Cl)c1Cl 0.28%, Cc1cc([N+](=O)[O-])c(NC2CCCCC2)c([N+](=O)[O-])c1 -4%, CC(NC(=O)Nc1ccc2c(c1)OCO2)c1ccncc1 (stereo unspecified) 29.5%, COc1cc2ccccc2cc1C(=O)Nc1ccncc1 5.1%, CC(=O)c1sc2nc(SCC(=O)N3CCCCC3)[nH]c(=O)c2c1C 15.1%, COc1ccc(Oc2cn[nH]c2-c2ccc(OC)cc2O)cc1 6.87%, CCCC(=O)N=c1sc2cccc(F)c2n1C 5.82%, CC1CCCCN1C(=O)CCS(=O)(=O)Cc1ccccc1 (stereo unspecified) -0.28%, CCc1cccc(C)c1NS(=O)(=O)c1cc(Br)cnc1N 3.17%, N#Cc1c(N2CCCCC2)nc(N)c2c(N)nc(SCC(=O)O)cc12 6.26%, CC(C)c1ccc(C2C(C#N)=C(N)Oc3c2oc(CO)cc3=O)cc1 (stereo unspecified) 1.15%, CCOC(=O)N1CCN(S(=O)(=O)N2CCCC(C(=O)NCCCN3CCC(C)CC3)C2)CC1 (stereo unspecified) 0.65%, CCOc1cc(-c2cc(-c3ccc(OC)cc3)nc(N)c2C#N)ccc1O 0.62%, Cc1cc(C)nc(SCc2cn3c(C)cc(C)nc3n2)n1 7.09%, CC[n+]1cc(C)ccc1/C=C/c1ccc(N(C)C)cc1 -0.11%, COc1cccc(N2C(=O)CN(Cc3ccccc3)C2=S)c1 1.66%, Cc1cc2nc(-c3ccc(NC(=O)c4cccnc4)cc3)oc2cc1C -6.99%, O=C(CSc1nnc(-c2ccccc2O)o1)NC1CCCCC1 -6.68%, Cc1ccc(-c2nnc(-n3nnc4ccccc43)c3ccccc23)cc1 1.43%, Cc1ccc(/C=N/NC(=O)Cn2nc(C)c(Br)c2C)o1 2.15%, COc1ccc(Nc2ncc(F)c(N3CCOCC3)n2)cc1 22.4%, O=C(COc1ccccc1F)Nc1nc(-c2ccccn2)cs1 12.4%, CCCN(CC1CC1)C(=S)NC(=O)c1ccccc1Br 0.93%, Cc1cccc(NS(=O)(=O)c2ccc([N+](=O)[O-])cc2)n1 1.34%, CC1CCc2c(sc3nc4n(c(=O)c23)CCS4)C1 (stereo unspecified) -1.18%, COC(=O)c1cc(C(=O)OCC(=O)Nc2cc(C)on2)cc([N+](=O)[O-])c1 0.26%, CS(=O)(=O)c1ccc2nnn(OCC(=O)Nc3cccc(C#N)c3)c2c1 5.17%, Clc1ccccc1SCc1nc2ccccc2[nH]1 -2.01%, CCOc1ccc(NC(=O)CCS(=O)(=O)c2ccc3c(c2)CCCN3C(=O)CC)cc1 4.35%, COc1ccc(N2CCN(S(=O)(=O)c3cc4c5c(c3)C(C)C(=O)N5CCC4)CC2)cc1 (stereo unspecified) -1.29%, Cn1c(-c2ccc(C(=O)c3ccccc3)s2)nc2ccccc21 -15%, O=S(=O)(NCc1ccccc1Br)c1ccccc1Br -0.52%, COc1ccccc1-c1nnc(NC(=O)c2cccc(N3C(=O)CCC3=O)c2)o1 33.9%, Cn1c(S(=O)(=O)O)nc2ccccc21 3.28%, Cc1ccc2[nH]c(=O)c(CN(CCCN(C)C)C(=O)Nc3cccc(Cl)c3)cc2c1 0.48%, Cc1cc2oc3ccc(NCCC4CCCN4C)cc3c(=O)c2cc1C (stereo unspecified) 2.97%, CCNC(=O)c1sccc1-n1cccc1 0.75%, O=C(O)c1cccc2c1C(=O)N(C1CCCC1)C2 -3.11%, O=C(Nc1ccc(S(=O)(=O)Nc2ccccn2)cc1)c1ccccc1 -0.84%, COc1ccc(CCNc2cc(C)nc3c(-c4ccc(Cl)cc4)c(C)nn23)cc1OC 31.2%, O=C(CN(Cc1ccc(Br)cc1)S(=O)(=O)c1ccccc1)NCc1ccncc1 1.87%, CCCNC(=O)COc1coc(CN2CCN(Cc3ccccc3)CC2)cc1=O 1.71%, O=C(Cc1ccc([N+](=O)[O-])cc1)N/N=C/c1ccco1 1.25%, COC(=O)c1sccc1NC(=S)Nc1ccc(C)cc1 1.83%, CSC1=N/C(=C\C=C\c2cccs2)C(=O)S1 8.97%, COc1cccc(OC)c1C(=O)Nc1c(C(=O)N2CCN(c3ccccn3)CC2)oc2ccccc12 -3.46%, CNC(=O)Nc1cc(C(C)(C)C)no1 1.28%, O=[N+]([O-])c1ccc(N/N=C/c2ccccc2)cc1 -1.64%

activation, active:
Cc1[nH]n(C(N)=S)c(=O)c1N=Nc1ccc(Cl)cc1Cl 55.6%, COCC(=O)Nc1c(C(=O)N2CCCC2)oc2ccccc12 74.5%, CSc1ccc(C#N)cc1NC(=O)c1ccc(Cl)cc1 96.9%, CCn1ccnc1CN(C)Cc1nc(-c2ccc3c(c2)OCO3)no1 86.7%, O=C(Nc1cccc(Br)c1)c1ccc2snnc2c1 106%, C/C(=N\NC(=O)c1cccnc1)c1ccc(-n2ccnc2)cc1 94.3%, O=C(NCCCn1ccnc1)c1cc(-c2ccccc2)on1 168%, CCc1ccc2oc(-c3ccc(N)cc3)nc2c1 78.3%, O=C(Cc1nc2ccccc2[nH]c1=O)c1ccc(Cl)cc1 57.9%, CNC(=O)c1ccc2nc(NC(C)=O)sc2c1 84.2%, Cc1cccc(Nc2nc(-c3ccccc3)cs2)n1 95.5%, Cc1cc2oc(C(=O)Nc3c(C)n(C)n(-c4ccccc4)c3=O)c(C)c2cc1Cl 81%, c1ccc(-c2nnc(SCc3nc4ccccc4[nH]3)o2)cc1 59.8%, COc1cc2[nH]c(=S)n(Cc3ccc(C)o3)c(=O)c2cc1OC 73.8%, Cc1csc(NC(=S)Nc2cccc(Cl)c2)n1 81.2%, Cc1ccc(NC(=O)c2sc3nc(N)c(C#N)cc3c2N)cc1 115%
